# Reference: PubChem BioAssay (EPA / NIEHS)
# Inconclusive results are not listed. Calls of active or inactive are those of the source. How the source made its calls, unless noted: active means hit-call score of the fitted dose curve at least 0.9, where 1 is the maximum; inconclusive means response in the unintended direction; inactive means score below 0.9.
# Key:
# [1] = system: zebrafish Estrogen Receptor (ER2a), gene 317734; test: ATG_zfER2a_XSP2: Attagene TRANS-FACTORIAL Multi-Species (XSP2) HepG2 Assay for zebrafish Estrogen Receptor (ER2a) (AID 2283818);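 further: hits raise reporter mRNA so AC50 reflects activation of zebrafish ER2a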
# Summary of the method: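 HepG2 cells transiently transfected with GAL4-UAS reporter units and chimeric zebrafish ER2a-Gal4, exposed 24 h; medium contains 3 nM 6-alpha-fluorotestosterone and 1.5 nM norgestrel. Reporter mRNA quantified by RT-PCR, HpaI digestion, capillary electrophoresis; gain versus DMSO.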
# [2] = system: chicken Androgen Receptor (AR), gene 422165; test: ATG_chAR_XSP2: Attagene TRANS-FACTORIAL Multi-Species (XSP2) HepG2 Assay for chicken Androgen Receptor (AR) (AID 2283819);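 further: hits raise reporter mRNA above DMSO so potency is for activation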
# Summary of the method: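 HepG2 cells transiently transfected with chicken AR–GAL4 chimeric reporter constructs, stimulated with 3 nM 6-alpha-fluorotestosterone plus 1.5 nM norgestrel, dosed 24 h. Reporter mRNA quantified by RT-PCR and capillary electrophoresis; gain of signal fitted versus DMSO.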
# [3] = system: frog Estrogen Receptor (ER), gene 398734; test: ATG_frER1_XSP2: Attagene TRANS-FACTORIAL Multi-Species (XSP2) HepG2 Assay for frog Estrogen Receptor (ER) (AID 2283821);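 further: hits raise reporter mRNA above DMSO baseline so potency means agonist or activator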
# Summary of the method: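 Steps: transfect HepG2 with multiple reporter transcription units; treat with chemical for 24 h; isolate RNA, reverse-transcribe, PCR-amplify, label with 6-FAM, digest with HpaI; resolve fragments by capillary electrophoresis. Signal is scored against DMSO.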
# [4] = system: zebrafish Estrogen Receptor (ER2b), gene 317733; test: ATG_zfER2b_XSP2: Attagene TRANS-FACTORIAL Multi-Species (XSP2) HepG2 Assay for zebrafish Estrogen Receptor (ER2b) (AID 2283823);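 further: fitted upward as reporter gain over DMSO so potency reflects activation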
# Summary of the method: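 HepG2 human liver cells transiently transfected with multiplexed GAL4-UAS reporter units expressing chimeric NR-Gal4 proteins; compounds dosed for 24 h. Reporter mRNA quantified by RT-PCR, 6-FAM labelling and capillary electrophoresis; gain-of-signal fitted against DMSO baseline.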
# [5] = system: frog Androgen Receptor (AR), gene 399456; test: ATG_frAR_XSP2: Attagene TRANS-FACTORIAL Multi-Species (XSP2) HepG2 Assay for frog Androgen Receptor (AR) (AID 2283824);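 further: actives raise reporter signal above DMSO so AC50 reflects agonist-like induction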
# Summary of the method: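 HepG2 cells transiently transfected with GAL4-UAS reporter units and frog (Xenopus laevis) AR-Gal4 chimera; reporter mRNA measured 24 h after dosing by RT-PCR and capillary electrophoresis. Gain of signal fitted relative to DMSO baseline.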
# [6] = molecular target: Estrogen receptor (Homo sapiens) (UniProt P03372); test: ATG_hERa_XSP2: Attagene TRANS-FACTORIAL Multi-Species (XSP2) HepG2 Assay for human Estrogen Receptor (ERa) (AID 2283827)
# Summary of the method: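 HepG2 cells transiently transfected with multiplexed GAL4-UAS reporters driven by chimeric receptor-Gal4 proteins, dosed 24 h with 3 nM 6-alpha-fluorotestosterone and 1.5 nM norgestrel present. Reporter mRNA by RT-PCR and capillary electrophoresis; gain-of-signal fit versus DMSO.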
# [7] = system: frog Estrogen Receptor (ER2), gene 100174814; test: ATG_frER2_XSP2: Attagene TRANS-FACTORIAL Multi-Species (XSP2) HepG2 Assay for frog Estrogen Receptor (ER2) (AID 2283828)
# Summary of the method: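 Multiplexed transactivation in HepG2: frog estrogen receptor fused to Gal4 drives a UAS reporter. Signal is reporter mRNA after 24 h treatment.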
# [8] = molecular target: Peroxisome proliferator-activated receptor gamma (Homo sapiens) (UniProt P37231); test: ATG_hPPARg_XSP2: Attagene TRANS-FACTORIAL Multi-Species (XSP2) HepG2 Assay for human Peroxisome Proliferator-activated Receptor gamma (PPARg) (AID 2283829);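 further: actives raise reporter mRNA above DMSO so AC50 reflects PPARg activation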
# Summary of the method: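 Reporter transcripts were measured by RT-PCR, fluorescent labeling, HpaI digestion and capillary electrophoresis, relative to DMSO, 24 h post-dosing. Transiently transfected HepG2 expressed NR-Gal4 chimeras regulating GAL4-UAS reporters; medium contained 3 nM 6-alpha-fluorotestosterone plus 1.5 nM norgestrel.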
# [9] = molecular target: mouse Peroxisome Proliferator-activated Receptor gamma (PPARg), Pparg (gene 19016) (UniProt P37238); test: ATG_mPPARg_XSP2: Attagene TRANS-FACTORIAL Multi-Species (XSP2) HepG2 Assay for mouse Peroxisome Proliferator-activated Receptor gamma (PPARg) (AID 2283830);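 further: hits are gains in reporter mRNA above DMSO so AC50 marks activation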
# Summary of the method: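 HepG2 cells transiently transfected with GAL4-UAS reporter units for chimeric NR-Gal4 proteins including mouse PPARg, exposed 24 h; medium contained 3 nM 6-alpha-fluorotestosterone and 1.5 nM norgestrel. Reporter mRNA quantified by RT-PCR, HpaI digestion and capillary electrophoresis, vs DMSO.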
# [10] = molecular target: zebrafish Thyroid Hormone Receptor alpha (TRa), thraa (gene 30670) (UniProt Q98867); test: ATG_zfTRa_XSP2: Attagene TRANS-FACTORIAL Multi-Species (XSP1) HepG2 Assay for zebrafish Thyroid Hormone Receptor alpha (TRa) (AID 2283832);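 further: actives raise zebrafish TRa-Gal4 reporter transcript above DMSO baseline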
# Summary of the method: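 Chimeric receptor-Gal4 activity was assessed in transfected human liver HepG2 cells 24 h after dosing, using reporter transcript levels detected by RT-PCR and capillary electrophoresis. DMSO served as baseline.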
# [11] = ATG_M_61_XSP2: Attagene TRANS-FACTORIAL Multi-Species (XSP2) HepG2 Assay for M61 Transcription Factor (Internal Marker) (AID 2283835; active means hit-call score of the fitted dose curve at least 0.9, where 1 is the maximum; inactive means score below 0.9;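 further: reporter mRNA of an internal background marker read by RT-PCR and capillary electrophoresis; active means a rise in signal above the DMSO baseline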)
# Summary of the method: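 First, HepG2 cells are transfected with reporter units under GAL4-UAS control. Next, chemicals are applied for 24 h. Then total RNA is reverse-transcribed, amplified, fluorescently labelled and sized by capillary electrophoresis, with gain of signal scored against DMSO.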
# [12] = molecular target: zebrafish Thyroid Hormone Receptor beta (TRb), thrb (gene 30607) (UniProt Q9PVE4); test: ATG_zfTRb_XSP2: Attagene TRANS-FACTORIAL Multi-Species (XSP1) HepG2 Assay for zebrafish Thyroid Hormone Receptor beta (TRb) (AID 2283836)
# Summary of the method: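 Fluorescence of labelled reporter cDNA fragments, separated by capillary electrophoresis, gives mRNA induction from exogenous NR-Gal4 chimeras in transiently transfected HepG2 cells after 24 h dosing; 3 nM 6-alpha-fluorotestosterone and 1.5 nM norgestrel included in the run.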
# [13] = molecular target: human Thyroid hormone Receptor alpha (TRa), THRA (gene 7067) (UniProt P10827); test: ATG_hTRa_XSP2: Attagene TRANS-FACTORIAL Multi-Species (XSP2) HepG2 Assay for human Thyroid hormone Receptor alpha (TRa) (AID 2283838)
# Summary of the method: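 HepG2 cells transiently transfected with multiplexed GAL4-UAS reporter units and exogenous NR-GAL4 chimeras; 24 h chemical exposure with 3 nM 6-alpha-fluorotestosterone and 1.5 nM norgestrel present. Reporter mRNA measured by RT-PCR, FAM labelling, HpaI digestion, capillary electrophoresis; gain-of-signal versus DMSO.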
# [14] = molecular target: frog Thyroid hormone Receptor alpha (TRa), thra-a (gene 397942) (UniProt P15204); test: ATG_frTRa_XSP2: Attagene TRANS-FACTORIAL Multi-Species (XSP2) HepG2 Assay for frog Thyroid hormone Receptor alpha (TRa) (AID 2283839)
# Summary of the method: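 Reporter transcripts were measured by RT-PCR with capillary electrophoresis after 24 h dosing of HepG2 carrying transiently transfected multi-reporter units, including a chimeric frog TRa-GAL4 construct. Activity was taken as increase over DMSO vehicle.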
# [15] = molecular target: human Thyroid hormone Receptor beta (TRb), THRB (gene 7068) (UniProt P10828); test: ATG_hTRb_XSP2: Attagene TRANS-FACTORIAL Multi-Species (XSP2) HepG2 Assay for human Thyroid hormone Receptor beta (TRb) (AID 2283840);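 further: actives raise reporter mRNA so potency reflects agonist-like gain of signal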
# Summary of the method: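 Activity of exogenous human TRb–Gal4 fusion measured by reporter mRNA from RT-PCR and capillary electrophoresis, 24 h after dosing transfected HepG2. 6-alpha-fluorotestosterone (3 nM) and norgestrel (1.5 nM) present. Gain-of-signal fit relative to DMSO.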
# zebrafish Thyroid Hormone Receptor alpha (TRa), thraa (gene 30670), sequence (Q98867 whole entry, looked up, the tested form may be a part): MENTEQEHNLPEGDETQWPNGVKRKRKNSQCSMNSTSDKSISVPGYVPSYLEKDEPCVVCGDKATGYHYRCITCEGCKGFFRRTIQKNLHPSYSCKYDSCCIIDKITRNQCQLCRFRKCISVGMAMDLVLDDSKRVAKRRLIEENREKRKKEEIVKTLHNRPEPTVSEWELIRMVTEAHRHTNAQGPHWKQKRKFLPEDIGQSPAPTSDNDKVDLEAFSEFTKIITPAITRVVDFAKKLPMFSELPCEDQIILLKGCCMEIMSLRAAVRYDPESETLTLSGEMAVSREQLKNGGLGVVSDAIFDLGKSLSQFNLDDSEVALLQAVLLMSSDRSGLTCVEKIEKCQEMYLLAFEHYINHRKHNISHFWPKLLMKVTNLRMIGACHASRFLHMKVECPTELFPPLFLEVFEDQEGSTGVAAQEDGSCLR
# mouse Peroxisome Proliferator-activated Receptor gamma (PPARg), Pparg (gene 19016), sequence (P37238 whole entry, looked up, the tested form may be a part): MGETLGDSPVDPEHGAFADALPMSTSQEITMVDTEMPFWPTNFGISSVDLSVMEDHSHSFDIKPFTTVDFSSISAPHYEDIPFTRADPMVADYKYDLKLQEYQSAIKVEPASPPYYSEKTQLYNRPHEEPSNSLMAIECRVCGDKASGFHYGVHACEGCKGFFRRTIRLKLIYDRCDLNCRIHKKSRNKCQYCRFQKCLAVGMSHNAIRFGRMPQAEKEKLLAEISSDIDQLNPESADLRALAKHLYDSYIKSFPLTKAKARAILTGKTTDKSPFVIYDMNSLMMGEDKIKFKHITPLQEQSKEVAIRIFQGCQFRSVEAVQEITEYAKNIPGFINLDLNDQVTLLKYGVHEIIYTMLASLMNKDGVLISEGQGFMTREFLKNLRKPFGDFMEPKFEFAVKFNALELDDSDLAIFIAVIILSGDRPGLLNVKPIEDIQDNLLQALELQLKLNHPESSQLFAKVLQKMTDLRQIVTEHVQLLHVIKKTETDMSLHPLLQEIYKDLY
# Estrogen receptor (Homo sapiens), sequence (P03372 whole entry, looked up, the tested form may be a part): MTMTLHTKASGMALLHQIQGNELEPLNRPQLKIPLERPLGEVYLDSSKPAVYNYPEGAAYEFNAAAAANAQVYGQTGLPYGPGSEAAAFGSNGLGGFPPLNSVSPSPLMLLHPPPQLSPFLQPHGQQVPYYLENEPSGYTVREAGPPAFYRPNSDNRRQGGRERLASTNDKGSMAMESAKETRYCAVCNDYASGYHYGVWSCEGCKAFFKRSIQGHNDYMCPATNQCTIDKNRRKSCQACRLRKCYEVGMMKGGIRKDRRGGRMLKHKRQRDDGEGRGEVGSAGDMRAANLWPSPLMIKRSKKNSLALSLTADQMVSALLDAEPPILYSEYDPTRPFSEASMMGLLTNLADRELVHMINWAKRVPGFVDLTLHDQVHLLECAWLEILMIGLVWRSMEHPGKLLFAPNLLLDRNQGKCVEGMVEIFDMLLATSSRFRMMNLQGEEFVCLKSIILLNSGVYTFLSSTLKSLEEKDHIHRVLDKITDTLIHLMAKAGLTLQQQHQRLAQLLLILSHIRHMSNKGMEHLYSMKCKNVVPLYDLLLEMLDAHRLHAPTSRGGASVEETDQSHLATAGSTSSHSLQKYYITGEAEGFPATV
# human Thyroid hormone Receptor alpha (TRa), THRA (gene 7067), sequence (P10827 whole entry, looked up, the tested form may be a part): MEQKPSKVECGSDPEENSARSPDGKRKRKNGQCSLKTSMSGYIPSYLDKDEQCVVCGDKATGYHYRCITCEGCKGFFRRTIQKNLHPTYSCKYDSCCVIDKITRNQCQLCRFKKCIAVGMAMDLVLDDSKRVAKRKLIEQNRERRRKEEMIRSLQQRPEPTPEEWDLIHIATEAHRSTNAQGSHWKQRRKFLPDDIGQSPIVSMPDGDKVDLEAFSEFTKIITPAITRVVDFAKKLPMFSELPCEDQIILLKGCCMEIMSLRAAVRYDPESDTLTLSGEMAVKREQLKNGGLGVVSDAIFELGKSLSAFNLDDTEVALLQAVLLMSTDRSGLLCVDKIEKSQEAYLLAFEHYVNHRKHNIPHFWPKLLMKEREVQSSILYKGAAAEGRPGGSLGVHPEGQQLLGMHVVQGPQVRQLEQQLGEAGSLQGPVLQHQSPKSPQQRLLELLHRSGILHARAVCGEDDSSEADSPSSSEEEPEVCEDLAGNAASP
# human Thyroid hormone Receptor beta (TRb), THRB (gene 7068), sequence (P10828 whole entry, looked up, the tested form may be a part): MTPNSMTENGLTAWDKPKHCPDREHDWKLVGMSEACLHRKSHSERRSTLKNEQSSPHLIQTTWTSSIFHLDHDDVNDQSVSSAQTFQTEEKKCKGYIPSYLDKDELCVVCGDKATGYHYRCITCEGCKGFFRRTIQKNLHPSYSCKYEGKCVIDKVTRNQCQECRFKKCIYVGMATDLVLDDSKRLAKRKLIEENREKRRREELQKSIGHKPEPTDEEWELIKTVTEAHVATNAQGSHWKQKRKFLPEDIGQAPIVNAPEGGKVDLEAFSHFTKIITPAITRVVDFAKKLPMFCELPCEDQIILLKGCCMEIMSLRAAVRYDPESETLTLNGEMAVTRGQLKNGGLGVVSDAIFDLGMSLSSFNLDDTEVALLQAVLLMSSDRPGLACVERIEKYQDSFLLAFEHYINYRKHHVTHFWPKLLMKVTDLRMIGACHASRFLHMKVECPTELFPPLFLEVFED
# zebrafish Thyroid Hormone Receptor beta (TRb), thrb (gene 30607), sequence (Q9PVE4 whole entry, looked up, the tested form may be a part): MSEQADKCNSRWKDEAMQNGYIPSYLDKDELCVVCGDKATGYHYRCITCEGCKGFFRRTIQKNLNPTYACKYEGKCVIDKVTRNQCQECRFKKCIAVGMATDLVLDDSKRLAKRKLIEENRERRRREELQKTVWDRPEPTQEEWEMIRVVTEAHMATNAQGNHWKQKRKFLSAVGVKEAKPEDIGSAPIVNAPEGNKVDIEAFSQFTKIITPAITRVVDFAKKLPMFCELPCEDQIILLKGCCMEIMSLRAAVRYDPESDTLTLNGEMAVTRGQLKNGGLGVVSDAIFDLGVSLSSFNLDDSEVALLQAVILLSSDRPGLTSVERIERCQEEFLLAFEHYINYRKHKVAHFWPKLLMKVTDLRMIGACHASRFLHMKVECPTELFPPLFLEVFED
# frog Thyroid hormone Receptor alpha (TRa), thra-a (gene 397942), sequence (P15204 whole entry, looked up, the tested form may be a part): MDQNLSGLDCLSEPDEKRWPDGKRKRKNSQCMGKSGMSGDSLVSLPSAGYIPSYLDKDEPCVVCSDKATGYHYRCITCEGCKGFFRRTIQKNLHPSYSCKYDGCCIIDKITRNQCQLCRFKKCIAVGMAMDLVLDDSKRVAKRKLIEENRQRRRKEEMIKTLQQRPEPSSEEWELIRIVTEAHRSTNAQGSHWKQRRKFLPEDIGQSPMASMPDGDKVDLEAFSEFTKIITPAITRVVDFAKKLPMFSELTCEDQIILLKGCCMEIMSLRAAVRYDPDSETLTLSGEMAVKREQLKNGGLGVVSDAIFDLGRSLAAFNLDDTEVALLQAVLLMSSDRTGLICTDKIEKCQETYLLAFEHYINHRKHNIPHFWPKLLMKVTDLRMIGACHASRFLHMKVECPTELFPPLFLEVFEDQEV
# Peroxisome proliferator-activated receptor gamma (Homo sapiens), sequence (P37231 whole entry, looked up, the tested form may be a part): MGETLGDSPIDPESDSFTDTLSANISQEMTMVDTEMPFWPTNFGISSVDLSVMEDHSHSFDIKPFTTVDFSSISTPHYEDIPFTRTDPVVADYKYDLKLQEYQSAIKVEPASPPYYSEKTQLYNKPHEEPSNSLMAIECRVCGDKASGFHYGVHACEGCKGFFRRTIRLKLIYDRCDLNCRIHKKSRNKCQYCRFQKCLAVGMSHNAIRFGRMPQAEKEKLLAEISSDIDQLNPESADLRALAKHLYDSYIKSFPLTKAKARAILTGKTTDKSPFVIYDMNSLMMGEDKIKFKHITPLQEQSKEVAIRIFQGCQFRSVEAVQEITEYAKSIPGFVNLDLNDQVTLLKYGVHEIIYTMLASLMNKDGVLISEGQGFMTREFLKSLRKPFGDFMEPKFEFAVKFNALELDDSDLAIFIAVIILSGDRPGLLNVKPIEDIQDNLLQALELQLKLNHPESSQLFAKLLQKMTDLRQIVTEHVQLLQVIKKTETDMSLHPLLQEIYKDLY
compound,measurement,setting,value
O=C(c1ccc(O)cc1)c1ccc(O)cc1O,AC50,[1],2.27 µM (active)
same,AC50,[2],10 µM (active)
same,AC50,[3],3.84 µM (active)
same,AC50,[4],3.62 µM (active)
same,outcome,[5],inactive
same,AC50,[6],3.48 µM (active)
same,AC50,[7],2.54 µM (active)
same,outcome,[8],inactive
same,outcome,[9],inactive
same,outcome,[10],inactive
same,outcome,[11],inactive
same,outcome,[12],inactive
same,outcome,[13],inactive
same,outcome,[14],inactive
same,outcome,[15],inactive
